Compound activity deposited in PubChem by Johns Hopkins Ion Channel Center.
Only some compounds are listed: those with a hit (about 1.6% of all), similar ones and a draw of the others.
KCNQ2 block = inhibitors of rat KCNQ2 potassium channel; CHO-K1 KCNQ2, FluxOR thallium flux, 20 min; hits give low values; B-score at 10 µM; 310,000 compounds, 1.1% hits;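 active means fluorescence ratio B-score at most minus 3 library SDs, with starting brightness B-score within 2 library SDs, cut at about -5.5 in these data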
Target sequence (O88943 whole entry, looked up): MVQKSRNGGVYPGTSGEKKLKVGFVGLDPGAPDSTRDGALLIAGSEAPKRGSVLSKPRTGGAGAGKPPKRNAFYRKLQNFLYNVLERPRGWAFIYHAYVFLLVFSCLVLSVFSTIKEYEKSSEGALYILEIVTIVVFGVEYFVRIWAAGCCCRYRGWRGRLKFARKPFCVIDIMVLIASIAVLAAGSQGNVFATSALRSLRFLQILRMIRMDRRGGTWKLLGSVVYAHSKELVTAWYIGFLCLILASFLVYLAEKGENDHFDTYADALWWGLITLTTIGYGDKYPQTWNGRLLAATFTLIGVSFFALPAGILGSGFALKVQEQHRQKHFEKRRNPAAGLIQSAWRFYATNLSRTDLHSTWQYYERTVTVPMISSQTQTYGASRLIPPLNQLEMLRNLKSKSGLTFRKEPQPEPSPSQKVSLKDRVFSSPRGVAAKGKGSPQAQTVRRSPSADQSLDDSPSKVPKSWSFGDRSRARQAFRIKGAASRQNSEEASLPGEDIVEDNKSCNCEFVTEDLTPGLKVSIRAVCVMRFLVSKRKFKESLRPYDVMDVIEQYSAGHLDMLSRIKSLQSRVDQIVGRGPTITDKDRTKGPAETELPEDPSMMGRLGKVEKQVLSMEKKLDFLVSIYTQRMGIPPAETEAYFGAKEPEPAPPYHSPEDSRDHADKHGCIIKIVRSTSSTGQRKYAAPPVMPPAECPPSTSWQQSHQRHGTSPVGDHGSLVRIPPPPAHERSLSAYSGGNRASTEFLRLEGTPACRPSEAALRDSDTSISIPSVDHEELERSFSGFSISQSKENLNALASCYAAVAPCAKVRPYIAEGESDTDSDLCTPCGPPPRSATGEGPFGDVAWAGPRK
KCNQ2 enhance = potentiators of rat KCNQ2 potassium channel | CHO-K1 KCNQ2, FluxOR thallium flux fluorescence; hits give high values | O88943 | 310,000 compounds, 0.54% hits | B-score at 10 µM;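 active means fluorescence ratio B-score at least 3 SD of library B-scores, with initial fluorescence B-score within 3 of them, cut at about 5.3 in these data; same plate scores as AID 2156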;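 further: B-score of peak minus minimum over baseline fluorescence ratio after K+ and Tl+ stimulus; positive B-score means potentiation of KCNQ2 with more thallium influx and brighter signal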
Numbers stand for hits; i = inactive; nt = not tested or not shown.

SMILES	KCNQ2 block	KCNQ2 enhance
Cc1cc(C(=O)Nc2ccccc2Cl)n(-c2ccccc2)n1	i	nt
COc1ccc(CNC(=O)CN2C(=O)C(c3ccccc3)Oc3cccnc32)cc1 (centres undefined)	i	i
CCNc1nc(NC(C)C)nc(SCCOc2ccc(C)cc2)n1	-5.56	i
Cc1cccc(NS(=O)(=O)c2c(C(=O)N3CCOCC3)c(C)n(C)c2C)c1C	i	nt
Clc1ccc(/C=C/c2nc3ccccc3[nH]2)cc1	i	nt
CCOc1ccccc1CNCc1ccc(C(=O)O)cc1	i	nt
COc1cc(OC)cc(-c2nnc(Nc3nc4c(F)cccc4s3)o2)c1	i	i
O=S(=O)(c1ccccc1Br)N1CCC(O)(c2cccnc2)CC1	i	nt
Cc1cc(C)n(-c2nc3ccccc3c(=O)n2OCCOc2ccccc2)n1	-5.6	i
CCSC1(SCC)N=C(N)C2(C#N)C(c3ccc(F)cc3)C12C#N (centres undefined)	-5.9	i
Cc1cc(C)c(NC(=O)Nc2ccccc2)c(Cl)c1	i	5.3
O=c1c2c3c(sc2ncn1/N=C/c1ccc([N+](=O)[O-])o1)CCCC3	i	nt
CN(C(=O)COC(=O)COc1ccc(Cl)cc1Cl)c1c(N)n(Cc2ccccc2)c(=O)[nH]c1=O	i	i
CCN(CC)S(=O)(=O)c1cc(-c2nnc(-c3ccc(Br)cc3)o2)ccc1Cl	-6.1	i
O=C(NNC(=O)c1cc2ccccc2cc1O)c1cccs1	i	i
CC(=O)Nc1ccc(S(=O)(=O)NCCC(=O)Nc2ccc(C)c(F)c2)cc1	i	nt
CCn1c(SCC(=O)c2ccccc2)nc2ccccc2c1=O	i	i
Cc1cc(C(=O)NC2CC(C)(C)Cc3c2cnn3-c2ccccc2C)c(C)o1 (centres undefined)	-5.7	i
COc1ccc(C(=O)CCN2CCN(c3ccc(OC)cc3)CC2)cc1	i	nt
O=C(NCCCCc1ccccc1)c1ccc(Br)cc1	i	i
Cc1cccc(OCc2n(CC(=O)OC3CC(C)CCC3C(C)C)c3ccccc3[n+]2C)c1 (centres undefined)	-6.3	i
COc1ccc(C(CNC(=O)COc2ccc(C)c(C)c2)N2CCCCC2)cc1 (centres undefined)	i	nt
Cn1c(-c2ccccc2)cnc1NCc1ccc(-c2ccccc2)cc1	i	nt
Cc1cc(C)cc(N2CC(C(=O)NC3CCCCC3)CC2=O)c1 (centres undefined)	i	nt
CCCCCN(C(=O)CCC(=O)OCc1cccc(C(F)(F)F)c1)c1c(N)n(CCCC)c(=O)[nH]c1=O	i	nt
SMILES	KCNQ2 block	KCNQ2 enhance
Cc1ccc(NC(=O)N(Cc2cccnc2)Cc2ccco2)cc1C	i	nt
COc1ccc(CNC(=O)C2CCN(c3nc(-c4ccccc4)nc4c3CCC4)CC2)cc1	i	nt
CC(=O)Nc1ccc(S(=O)(=O)N2CCN(CC3CC4C=CC3C4)CC2)cc1 (centres undefined)	i	nt
O=C(Cn1cc(C(F)(F)F)ccc1=O)NCc1ccc(F)cc1	i	nt
COC(=O)CCCC(=O)N1CCCC(N(C)CCc2ccccc2)C1 (centres undefined)	i	i
Cc1ccc(S(=O)(=O)Cn2nnnc2C(C(C)C)N2CCC(O)CC2)cc1 (centres undefined)	i	i
CCc1ccc2c(c1)C1(C(=O)N2)N2CCCC2C(C(=O)c2ccc3ccccc3c2)C12C(=O)Nc1ccccc12 (centres undefined)	i	i
O=c1c2ccccc2nc(SCc2nnc(-c3ccccc3Br)o2)n1-c1ccccc1	i	nt
Cc1ccc(NC(=O)CSc2nnc(CSc3nc(C)cc(C)n3)n2Cc2ccco2)c(C)c1	-6.7	i
Fc1ccccc1C1CC(c2ccco2)=Nc2ccccc2S1 (centres undefined)	-7.3	i
COC(=O)c1ccc(C)c(-n2c(=O)n(Cc3ccccc3)c(=O)c3[nH]cnc32)c1	i	i
CC1=NN(C(=O)c2cccnc2)C(O)(C(F)(F)F)C1 (centres undefined)	i	11
Fc1ccc(-c2csc(=S)[nH]2)cc1	i	11
O=C(NCc1ccccc1Cl)c1ccccc1CCc1ccccc1	-5.6	i
C/C(=N\NC(=O)c1nc2ccccn2c1C)c1cc2ccccc2o1	i	i
O=c1c2ccccc2nc(SCc2nnc(-c3ccccc3)o2)n1-c1ccc(F)cc1F	-6.4	i
N=c1n(Cc2ccccc2)c2ccccc2n1Cc1ccccc1	i	i
O=C(COc1cccc(Br)c1)NN=C1c2ccccc2-c2ccccc21	i	nt
O=C(Nc1ccccc1[N+](=O)[O-])C1COc2ccccc2O1 (centres undefined)	i	nt
Cc1ccc(S(=O)(=O)N(C)C)cc1NC(=O)COC(=O)/C=C/c1ccc(F)cc1	i	i
Clc1cccc(/C=N/Nc2nnc(Cl)c3ccccc23)c1	i	nt
Cc1cc(SCC(=O)c2cccs2)n2nc(C)c(-c3ccccc3)c2n1	i	6
CCC1CCCCN1CCCNC(=O)c1ccc2c(c1)N(Cc1c(F)cccc1Cl)C(=O)CS2 (centres undefined)	i	nt
